From PubChem BioAssay AID1508600 (Functional Genomics Laboratory (NCATS/FGL), 2020)
About 3,700 (7%) of roughly 53,000 sequences were called active.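 How the source made its calls: active means gene knockdowns whose robust z-score for IL-1 alpha signal is at least 2 or at most -2, so actives lie on both sides; inactive means the rest.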 The entries come from a sample that favours actives as a whole.

assay: Components of the Cytosolic LPS Sensing Pathway: Gene Identification via Genome-wide siRNA Screen; settings: RAW264.7 macrophages, IL-1a HTRF, actives lie on both sides, screened at 100 nM (by protocol), cells primed 5 h with Pam3CSK4 first;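 further: robust z of the log signal after scaling to non-targeting control siRNA wells of the plate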
In short: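 Using IL-1a HTRF as read-out, the screen measured release from RAW264.7 cells after 48h siRNA knockdown (100 nM), 5 h Pam3CSK4 priming and 24 h cytosolic LipidA. Values were expressed relative to negative-control wells as robust z-scores.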

z-score, inactive:
GGUAAUCGUGUAUUCAUAUTT against Dph5 -0.327
GGAGGUGCUAACCUAACAGTT against Ggh -1.1
GGAAACUGUUGAAUCUUGUTT against Smad5 1.42
CCCGAACCUUAGUAAAUGUTT against Psmd8 0.308
GGACUUCAUAUUAGCAUGUTT against Plbd2 -1.27
GCUAUGUGAAUUUGUAUGATT against Parp11 0.398
GGAGGAAAACAAACCACAGTT against Tpbpa 0.0817
GGCUGUCAGUGUUUACAGGTT against Srd5a1 -0.247
CCUAAAUCCUUUUGAACCCTT against Anapc16 0.295
GCCAGCUACUCUCUUGAGATT against Olfr419 -1.03
GGAGCCAGUCCAAAUUGCATT against Il13ra1 0.561
GGUAAAGGGUUCUUGGACATT against Eps15l1 -0.156
GCAAACUCGGACUUUCAAATT against Lamtor3 0.443
CCUAAUUUCCUAGAUCUUCTT against Rtp1 -0.439
UUCUUGACAGCUGGAAGAGTT against Irgc1 0.12
GGAAAGAGCCAUCCUUUGATT against Gnmt -0.186
GGAGAAACUGGCAGACCUUTT against Washc3 -0.388
CCUACUAACAACAAGAGCATT against Pcdhga5 0.021
CCUACUUGGGAAAGUUCGCTT against Egr3 1.5
CGAUCAAAAAAAUCGUGUGTT against Cfap97 0.587
GGGUUUCUAUGAAGAGAUCTT against Fhod1 -0.624
GGACUUCUUACUGGAAUCATT against Slc5a12 0.944
GGACUGUUUUGUCUUGAAGTT against Gm5124 -1.04
GGAACUAGCCUUCACUGACTT against Rabggta 0.931
CCUGCAUCGUACGCUACUUTT against Pcgf2 -1.83
GCCUCGUGAAUAAUUGAAATT against Ddt 0.967
GGAUUACAAGACCAUAGAUTT against Clec2g -0.75
GGACCAUCCCUGUUUUAUATT against Ifrd2 -0.0712
CGACUAGAGUUGUGUGAUATT against Uqcrh 0.834
GCCAAUUUGACUUGUAAGUTT against Slc22a3 1.4
GGUGAAGAUAAGUAUCUGCTT against Mug2 -0.0586
CCAUCCUUCCGAAAGACGATT against Lcn10 0.465
CCCUGGUGACUACGAGAAUTT against Chrna4 -0.462
GGAUGCUCAUGCUAAGCAGTT against Krt7 0.547
GCCACAGGCCAAGAUCAUUTT against Pafah1b2 -0.614
GGAUACAGCAGUACAAAUGTT against Ces2c -0.135
GGGUUAAUCCCUAUCUCUUTT against Tfe3 0.419
GGCUAUGCAUCUCCUGUCATT against Gata4 -0.935
GGUCUAUGCGAUGCUAUACTT against Sarm1 -0.508
CCGAUAAUGCUUUCUUUGGTT against Ppp1cc 0.547
GGAGAAAAUCAACAAGAUCTT against Ppp2r2c -0.437
GCCAUUCUAGAACCUGUAGTT against Zwint -1.65
GGUGUUGAACAAAUUAACUTT against Pprc1 0.508
GGAGAUGCUGUUCUUUCCGTT against Casc3 -1.18
GGUUAACUCCUUUUCUAGATT against Ints13 -0.52
CGCAGAGGUUUUACUUUAATT against Mycbpap 1.52
GGUAACUUCCCAGGAGGGATT against Bcl9 0.549
GGGAAGUUCAUAUUGAUCCTT against Gsdma 0.691
GCAAAAGGAAACGAUCUCATT against Fbxo43 -0.302
GCAUGAAAAGGUAUUACUCTT against Exoc6 0.734
GGAAUGUACCCAUAAAAGUTT against Nudt19 0.988
GGAAUGCUGAAGUAAAAAATT against Olfr1259 -0.808
GGGAAACAAAAAAGAUUUCTT against Ptpn13 0.619
GGCCUUUACGUCUUCCUAGTT against Zdhhc12 -1.19
GGCCUCAUCUUGAAUAUUUTT against Hsd17b3 -1
GGAUGAUGACUUCCUAGGGTT against Cpne7 -0.622
GGUGACAAAAAGUCAAAGATT against Dis3l2 -0.542
CGGCAAUUUGAGUUGAAAATT against Ppp1r2-ps9 -0.571
GCCCUCAUCAGAAGAAACUTT against Cox7b2 0.864
GGUCAAGGAAUUAGUGAUUTT against Tctex1d1 0.398
GGGAUAAAUAUGAAGAAAGTT against Tacc2 -1.46
GGUGAUAUAGCUAUUUUCUTT against Fbxw11 0.711
GGCUAAAACAAGUGAAUGGTT against Gli3 -0.619
GGCCUAUGCGAAAAUCUGUTT against Camk2b -1.14
GGGAAAGACCAUGUUUGUATT against Ttbk2 0.493
GGGUUCAUUUUUGGCUUUCTT against Serpina3m 0.0735
CCUUGCUCUUUCCAGCUCUTT against Olfr704 0.332
GGAGAGGAAUCAAGUGGUGTT against Lig1 -1.04
GGAAACAAGAAGAACGAUGTT against Camk2a 1.47
GGGAUAGCAAGACUUUCACTT against C5ar1 0.194
GGACUUCUUCUUGUACAACTT against Capn3 1.03
GGGUUCUAGGUUGUUUAUGTT against C2cd4c -1.74
GGCUGUGGUGAAGACUUUCTT against Cd81 -1.06
GGAGUGUGAGGUCCUCUCUTT against Sdsl 1.85
GCUCAGCUAGCAGAAAUUCTT against Nlrp2 -1.76
GGCGACGAAGUCACCUAUATT against Carhsp1 -0.0404
GCAGGCCAGAGUAGUCAUGTT against Them6 0.579
GGAAGAUCUGAAGUCAAUCTT against Mvk -1.08
GCAAGUAACUACCAGAGUATT against Cfap20 -0.488
CCAAUAAGGCAUAUGUUUUTT against Scarb2 -0.608
GGUACAAAUGCAUUGAGAGTT against Fcamr -1.3
GGCAAAUAGUUUCUUCAAUTT against Npnt -0.485
CGGGUUCCCAGGAAUUAAGTT against Col4a6 0.304
GGGUAUCUGAUUUAUAAGCTT against Mageh1 -0.371
CCAAAUGACUUUGGUCCUATT against Vax2 0.576
GGACAUCGUGCUCUAUCUCTT against Nrarp -1.07
GGAACUGUCCGAUCUUAGATT against Prrg4 -1.88
GACAAGCAAUAAAGAAAGATT against Lce1l -1.45

z-score, active:
GGUUGUCUUGACACCCUACTT against Tnfrsf1b -2.21
GGUCUCAAAGAAAUCUGUATT against Bcap29 -2.4
GGCCUAUUGUAAAAACCCATT against Taf1b -2.56
GGCCACUGAUCAACUAAAGTT against Zfp110 2.27
CGCCAUGUUUAACAAAUUGTT against Limk2 -2.22
CGGUUCUGGGAAUUCUUUGTT against Olfr624 -2.11
GGAUGAGGUGAUUAAAGAATT against Cd9 2.38
GCAACAUUGGAUGUACUCATT against Hdac10 -2.63
GCCGUUUCGUGUGGUAUUUTT against Tm4sf1 -2.64
GGCAAGCCAGAGAAACUGATT against Rbm42 6.18
CCCGCUAUUUGGUGCUAACTT against Amh 3.21
CCCUCCUCAGUAUUGUACUTT against Dtx2 2.51
GCUUACAAGGCAUGUAUGATT against Rccd1 3.46
GGUGGAUGCCUUGAAUAUGTT against 1700029P11Rik -2.25
GGAGCAAGAGUCUAAAUGATT against Rubcn -2.23
GCCUGGAGACUACAUAUCCTT against Cdc20 -2.09
GGAACUCACACAGAACCAATT against Bloc1s6 6.84
GGAGUGACUCCUACAAAAUTT against Ms4a4b -2.01
GGGCCACAGCUUAAUACUGTT against Ptov1 3.28
